Screening data from PubChem.
Sampled rows, rich in hits. Any-hit rate of the full collection: about 7.2%.
HEK293 tox = kills HEK 293 cells | HEK 293 viability, ATP luminescence (CellTiter-Glo), 48-72 h | 94,000 compounds, 6.6% hits | Potency, µM (top dose mostly 115 µM), most hits filed as inhibitors; also: nearly all actives have a fitted effect of over 60% in size
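Read-out: CellTiter-Glo ATP luminescence. Cells: HEK 293, 250 cells/well. Exposure: 48 or 72 hr, 37 degree Celsius.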
Luciferase inh = inhibitors of firefly (Photinus pyralis) luciferase | purified P. pyralis luciferase, luminescence, biochemical | Potency, µM (series often up to 115 µM), hits mostly inhibitors | 76,000 compounds, 2.5% hits | AID 1347043; also: nearly all actives have a fitted effect of over 65% in size
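FLuc 10nM, D-luciferin 10uM, ATP 10uM, Mg acetate 10mM, Tris acetate pH 7.5, Tween/BSA; cpd qHTS; enzyme added last; CCD luminescence.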
NPR1 antag = blocks ANP-stimulated signaling of human Npr1 receptor; Potency, µM (titrated, usually from 46.3 µM), hits mostly inhibitors; 76,000 compounds, 1.6% hits; HEK293 hNpr1 GloSensor cGMP, ANP-stimulated luminescence; calls by dose curve; also: nearly all actives have a fitted effect of over 60% in size
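HEK293 cells stably expressing human Npr1 and cGMP GloSensor pGS-40F, loaded 2 h with 2% GloSensor reagent, given compound 30 min at room temperature. Luminescence read before and 20 min after 0.1 nM hNppA.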
SNCA expr inhib = inhibitors of alpha-synuclein (SNCA) gene expression. HEK-293 SNCA-luciferase knock-in, luminescence, 24 h. Potency, µM (doses to about 57.2 µM), most hits filed as inhibitors. 140,000 compounds, 0.17% hits. AID 1671194; also: nearly all actives have a fitted effect of over 45% in size
SNCA viab count = counter-screen for SNCA expression inhibitors: cell viability. HEK-293-SNCA-luc viability, GF-AFC fluorescence, 24 h. Potency, µM (top dose mostly 57.1 µM), most hits filed as cytotoxic. 150,000 compounds, 0.12% hits; also: nearly all actives have a fitted effect of over 30% in size
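HEK-293-SNCA-luc cells (1500/well) plated 24 h, then exposed 24 h to a dilution series; GF-AFC added 30 min at 37C, fluorescence 405/540 nm; normalised to medium-only and DMSO wells, Hill fit.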
3T3 cytotox = NIH 3T3 cell cytotoxicity | 94,000 compounds, 4.3% hits | NIH 3T3 viability, CellTiter-Glo ATP luminescence, 48-72 h | Potency, µM (highest dose often 96.7 µM), actives largely listed as inhibitors; also: nearly all actives have a fitted effect of over 55% in size
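Cytotoxicity was measured by CellTiter-Glo ATP luminescence after 48 or 72 h compound exposure at 37 °C. Mouse NIH 3T3 fibroblasts were seeded at 400 cells/well and dosed by 23 nL pin transfer.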
Hits are given with their value; . = inactive; ? = inconclusive; / = no result given; ! = a repeat was not active; [ ] = dose if it differs, or a comment. Unless noted, calls follow the shape of the dose curve; as a rule, active = well fitted curve in the direction sought with a large enough effect; inconclusive = small, poorly fitted or top-dose-only effect, or another doubt; inactive = no such curve, though single readings can be large; an effect the other way counts as inactive or inconclusive.

SMILES	HEK293 tox	Luciferase inh	NPR1 antag	SNCA expr inhib	SNCA viab count	3T3 cytotox
COc1cc(OC)cc(C(=O)Nc2cc(-c3nc4cccnc4s3)ccc2C)c1	/	/	/	.	.	/
Cc1nc(N2CCN(C(=O)c3c(F)cccc3Cl)CC2)cc(C(F)(F)F)n1	.	.	.	.	.	.
CC1=C[C@@H](CNC(=O)CC(C)(C)CC(=O)O)[C@H](C(C)C)C[C@H]1Cc1nc2c(C)cccc2[nH]1	.	.	.	.	.	.
Cc1ccc(-c2ccc(CN)cc2)cc1Cl	32µM	/	/	?	?	32µM
COc1ccc(NC(=O)c2cccc3c2CCN3C(=O)c2ccc(F)cc2)cc1OC	.	?	.	.	.	.
Cn1nc(CN2CCOCC2)c2c1CCN(C(=O)Nc1ccccc1)C2	.	/	/	.	.	.
CCN1c2cc(C(=O)Nc3cccc(C(F)(F)F)c3)ccc2C(=O)N2CCCCC21 (stereo unspecified)	28µM	.	.	?	.[12.5 µM]	?
O=C(NCc1nc(-c2cccc(F)c2)c(-c2ccccn2)[nH]1)N1CCCC1	50.1µM	.	.	.	.	?
O=C(c1ccc(Cl)cc1)N1CCN(c2cc(-c3ccc(F)cc3)[nH]n2)CC1	?	.	?	?	.	35µM
Cc1cc2nc3n(c(=O)c2n1CC(=O)Nc1ccc(F)c(Cl)c1)CCCC3	?	.	.	.	.	.
CCn1nc(-c2ccccc2SC)nc1N(C)C	.	.	.	.	.	.
COc1ccc(Nc2cc3c(cn2)CN(CCc2ccccc2)CCN3)cc1	31.6µM	?	.	.	.	25.1µM
CNC(=O)C1CCCN1Cc1ccc(-c2cc(C)cc(C)c2)cc1 (stereo unspecified)	?	/	/	.	.	?
Cn1cc(-c2cccc(C(F)(F)F)c2)c2nc(CNc3ccccc3)cn2c1=O	50.1µM	.	.	?	.	25.1µM
O=C(Cc1ccccc1)N1CCC2(CC1)CC(N(C(=O)c1ccccc1)C1CC1)CCO2 (stereo unspecified)	?	.	.	.	.	.
COc1cccc(C(=O)Nc2ccccc2-c2nc(-c3ccc(C)cc3)no2)c1	/	/	/	.	.	/
O=C(NC1CCN(Cc2cccc(-c3cccs3)c2)CC1)C1CC1	?	/	/	.	.[12.5 µM]	?
COC(=O)CNC(=O)C1CCCN1Cc1ccc(-c2cccc(OC)c2)cc1 (stereo unspecified)	?	/	/	.	.	?
O=C(NC1CCN(c2ccnc3ccnn23)C1)C1CC1 (stereo unspecified)	.	/	/	.	.	?
N#Cc1cccc(NC(=O)O[C@@H]2CO[C@H]3[C@@H]2OC[C@@H]3Nc2nccc(-c3ccc4c(c3)OCO4)n2)c1	28.2µM	.	.	.	.	?
O=c1n(-c2ccc(C(F)(F)F)cc2)nc2n1CCN(Cc1ccc(C(F)(F)F)cc1)C2	35µM!	.	?	.	.	?
CCOc1ccc(-c2cc3c(=O)n(CCNC(=O)c4ccoc4)ccn3n2)cc1	45µM	20µM	.	.	.	.
CC(C)c1ccc(CN2CCCC3(CCN(C(=O)c4ccnn4C)C3)C2)cc1 (stereo unspecified)	39.8µM	.	.	.	.	.
O=C(Cc1c[nH]c2ccccc12)NC1CCCc2c1[nH]c1ccc(F)cc21 (stereo unspecified)	35µM	.	.	.	.	32µM
O=C(NCCc1ccccc1F)C1CCN(c2nccc(Nc3ccccc3F)n2)CC1	31.6µM	/	/	.	.	?
SMILES	HEK293 tox	Luciferase inh	NPR1 antag	SNCA expr inhib	SNCA viab count	3T3 cytotox
CC(=O)Nc1sc2c(c1-c1nc3ccccc3s1)CNC2	/	/	/	.	.	/
CCCNC(=O)N1CC(Oc2ccc(-c3nc(-c4ccccc4)no3)cc2)C1	.	?	0.398µM	.	.	.
CCCS(=O)(=O)NC[C@@H]1C=C(C)[C@H](Cc2nnc(-c3ccccc3F)o2)C[C@H]1C(C)C	22.4µM	.	.	.	?	25.1µM
Cc1ccc(OCCC2CCN(C(=O)c3cc(CN4CCOCC4)on3)C2)cc1 (stereo unspecified)	79.4µM	.	?	.	.	.
COc1ccccc1-c1cccc(CN2CCC(N[S+](=O)([O-])c3cccc(C(F)(F)F)c3)CC2)c1	?	/	/	/	/	12.6µM
O=[S+]([O-])(Nc1nncs1)c1ccc2c(c1)OCCN(Cc1cccs1)C2	.	.	.	.	.	25µM
